# Measurements published in PubChem BioAssay (NCATS).
# Records with an inconclusive call do not appear. Unmarked numbers belong to inactive results. The source made the active and inactive calls. The call rests on the fitted dose curve; in most records, active means well fitted cell-killing curve with a large enough effect; inconclusive means small, poorly fitted or top-dose-only effect; inactive means no such curve, though single readings can be large or run the other way.
# Experiment: qHTS of pediatric cancer cell lines to identify multiple opportunities for drug repurposing: Primary screen for NB1643 cells (AID 1347099); further: nearly all actives have a fitted effect of over 50% in size
# Settings: NB1643 neuroblastoma viability, CellTiter-Glo luminescence, 48 h; series mostly up to 46 µM; activity change, negative = cytotoxic: at the top concentration
# Excerpt: Drug repurposing or repositioning has been offered as a strategy for drug development in oncology programs. This approach has special potential for childhood cancers and other rare or orphan diseases, where the expected return on new drug development has been a disincentive to pharmaceuticals. […] In this project we exploit the poly-pharmacology of drugs to discover new indications via phenotypic screening of a panel of 19 well-characterized cell lines derived from solid tumors seen in children and adolescents. The goal is to identify approved drugs with previously unrecognized anticancer properties that has the potential to reveal new mechanisms and biological processes involved in carcinogenesis or drug resistance. We employed a titration-based paradigm (quantitative high-throughput screening or qHTS), where all compounds were tested at multiple concentrations for their effect on cell viability. Concentration-response curves (CRCs) were derived directly from the primary screen, and both potency and efficacy values were used to identify compounds with robust bioactivity profiles. We screened the NIH Chemical Genomics Center (NCGC) Pharmaceutical Collection (NPC) and Mechanism Interrogation Plate (MIPE) small molecule collections of approved and investigational compounds against these cell lines; and measured metabolically active cells after 48 hours of compound treatment as a proxy for cell viability. […] Assay Submitter: Nathalia J. Martinez, National Center for Advancing Translational Sciences, National Institutes of Health, Rockville, MD, USA; email: natalia.martinez@nih.gov Shen, M et al. Quantitative high-throughput phenotypic screening of pediatric cancer cell lines identifies multiple opportunities for drug repurposing. Oncotarget 2017 Dec 19;9(4):4758-4772. PMID 29435139.
# The cells were obtained from University of North Carolina (UNC), Pediatric Preclinical Testing Program (PPT), and Coriell Institute (CI). qHTS cell viability assay: Cells were assayed in growth media at a density of 500-1,000 cells/well. Five microliters of cells were dispensed into 1,536-well, white, solid-bottom, TC-treated plates (Greiner Bio One) using a multidrop dispenser and incubated at 37 degrees C, 5% CO2, under a humidified atmosphere for 5 hours. Twenty-three nanoliters of compounds and controls (neutral control DMSO or positive control bortezomib at final concentration of 2.3 µM) were subsequently transferred by Kalypsys pintool. For primary screens, the MIPE collection was tested at 11-point dilutions (final concentrations range from 0.78 nM to 46 µM) and the NPC collection at 8-point dilutions (final concentrations range from 0.59 nM to 46 µM). Compounds tested in follow-up screens were assayed at 11-point dilutions. Cells were incubated for 48 hours, followed by addition of 3 µL of CellTiter-Glo (Promega). After a 15 min incubation at room temperature, samples were analyzed for luminescence intensity using a ViewLux High-throughput CCD imager equipped with clear filters.
Structure (SMILES),"activity change, negative = cytotoxic",Potency
CN1C(=O)CN=C(c2ccccc2)c2cc([N+](=O)[O-])ccc21,24.8%,–
C[N+](C)(C)CCOC(=O)C(O)(c1ccccc1)c1ccccc1,-12.5%,–
CCC1(c2ccccc2)CCC(=O)NC1=O (stereo not given),13.1%,–
CCN(CC)C(C)C(=O)c1ccccc1 (stereo not given),14.8%,–
CNC(=O)Oc1cccc2ccccc12,11.8%,–
COC(=O)C1=CCCN(C)C1,–,inactive
CCOC(=O)C(c1c(O)c2ccccc2oc1=O)c1c(O)c2ccccc2oc1=O,5.66%,–
COc1cc(CC(C)N)c(OC)cc1Br (stereo not given),0% [at 92.7 µM],–
CC(C(O)c1ccccc1)N(C)C/C=C/c1ccccc1 (stereo not given),-0.5%,–
COc1ccc(CN2CCNCC2)c(OC)c1OC,5.71%,–
Nc1ccc(Cl)cc1C(=O)c1ccccc1F,-7.69%,–
CC1=C2[C@H]3OC(=O)[C@@H](C)[C@@H]3CC[C@@]2(C)C=CC1=O,-6.82%,–
COc1ccc(C(=O)N2CCCC2=O)cc1,–,inactive
CCCCC1C(=O)NC(=O)N(C2CCCCC2)C1=O (stereo not given),8.63%,–
CCOC(=O)NC(C)(C)Cc1ccc(Cl)cc1,13.9%,–
O=C(O)c1nn(Cc2ccc(Cl)cc2Cl)c2ccccc12,8.25%,–
CCO[C@H]1O[C@@H]2OC3(C)CC[C@H]4[C@H](C)CC[C@@H]([C@H]1C)[C@@]24OO3,4.3%,–
O=C(NC(=O)c1c(F)cccc1F)Nc1cc(Cl)c(OC(F)(F)C(F)C(F)(F)F)cc1Cl (stereo not given),1.36%,–
CC1COC2(c3ccccc3Cl)c3cc(Cl)ccc3NC(=O)CN12 (stereo not given),-21.2%,–
c1cc2c(c(N3CCNCC3)c1)OCCO2,18.1%,–

Structure (SMILES),"activity change, negative = cytotoxic",Potency
OC(O)C(Cl)(Cl)Cl,14.1%,–
CC(C)(O)C(Cl)(Cl)Cl,5.8%,–
CCCN(CCC)CCc1c[nH]c2ccccc12,-19.5% [at 92.7 µM],–
CCOC(=O)c1ncn2c1CN(C)C(=O)c1c(I)cccc1-2,13.3%,–
COc1cc(CC#N)cc(OC)c1OC,9.43%,–
CNC(=O)NC(O)C(Cl)(Cl)Cl (stereo not given),-2.22%,–
CC(Cc1ccc2c(c1)OCO2)NO (stereo not given),-7.43% [at 92.7 µM],–
Clc1ccc(CO/N=C(\Cn2ccnc2)c2ccc(Cl)cc2Cl)c(Cl)c1,-27.1%,–
CC(C)=CCN1CC[C@@]2(C)c3cc(O)ccc3C[C@@H]1[C@@H]2C,-9.32% [at 92.7 µM],–
CNC(C)Cc1ccc2c(c1)OCO2 (stereo not given),-0.431% [at 92.7 µM],–
C[C@]12CC[C@H]3[C@@H](CCC4=CC(=O)CC[C@@H]43)[C@@H]1CC[C@@H]2O,3.87%,–
O=C(N[C@H]1N=C(c2ccccc2F)c2cccc3c2N(CC3)C1=O)c1cc2ccccc2[nH]1,15.4%,–
CN(C)CCc1c[nH]c2cccc(O)c12,0% [at 92.7 µM],–
Oc1c(Br)cc(Br)cc1Br,20.7%,–
CN1C2CCC(C)(C)C1CC(OC(=O)C(O)(c1cccs1)c1cccs1)C2 (stereo not given),18.5%,–
Cc1ccc(N=CN(C)C=Nc2ccc(C)cc2C)c(C)c1,0.143%,–
CCC(=O)O[C@H]1CC[C@H]2[C@@H]3CCC4=CC(=O)CC[C@]4(C)[C@H]3CC[C@]12C,12.9%,–
CCC(=O)OC1(c2ccccc2)CCN(C)CC1,-4.17% [at 92.7 µM],–
OC(c1ccccc1)(c1ccccc1)C1CCNCC1,16.3%,–
CC(C)NCC(O)c1ccc(N)c(C#N)c1 (stereo not given),4.86%,–
